The text below walks through data of PubChem BioAssay (NCI).

Molecules are shown by their SMILES. Compounds without any hit were thinned out: in the full panel of roughly 83,000, 20% have a hit.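 Activity criterion: percent growth below 10, measured after cells in 96-well plates were exposed to a single compound concentration for 48 hours.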 A number with no mark means an inactive call. The source made the active and inactive calls.

Test systems include SK-MEL-2 melanoma; EKVX NSCLC; SN12C renal; UO-31 renal; TK-10 renal; ACHN renal; CAKI-1 renal; A498 renal; CCRF-CEM leukemia; MOLT-4 leukemia; RPMI-8226 leukemia; OVCAR-8 ovarian; SK-OV-3 ovarian; IGROV1 ovarian; OVCAR-3 ovarian; NCI/ADR-RES ovarian; OVCAR-4 ovarian; HS 578T breast; OVCAR-5 ovarian; SR leukemia.
Common to all, as to assay: NCI-60 one-dose screen, 48 h (100 = growth as untreated, 0 = no growth, -100 = all killed)
Holding throughout (details): 10 µM unless noted

For `COc1ccc(OC)c2c1[nH]c(=O)c1c3ncccc3cn21`, the growth is 65.6% in the assay with SK-MEL-2 melanoma; 34.4% in the assay with EKVX NSCLC; 13.3% in the assay with SN12C renal; 26.5% with UO-31 renal; 38.6% in the assay on TK-10 renal; 17.7% with ACHN renal. The growth was -29.2% (active) with CAKI-1 renal; 31.5% with A498 renal; 36.5% with CCRF-CEM leukemia; 17.7% in the assay with MOLT-4 leukemia; 30.1% with RPMI-8226 leukemia; 16.8% with OVCAR-8 ovarian. In addition, the growth with SK-OV-3 ovarian was 38.9%; in the assay with IGROV1 ovarian it was 28%; in the assay on OVCAR-3 ovarian, 46.8%; with NCI/ADR-RES ovarian, 13.8%.
`S=C(c1ccc2c(c1)OCO2)N1CCN(c2ccccc2Cl)CC1`: the growth in the assay on SK-MEL-2 melanoma is 97.3%; with EKVX NSCLC, 124%; in the assay with SN12C renal, 110%; with UO-31 renal it was 79.4%; in the assay on TK-10 renal, 105%; in the assay with ACHN renal, 99%. The growth was 83.8% in the assay on CAKI-1 renal; 97% with A498 renal; 96.1% with CCRF-CEM leukemia; 95.8% with MOLT-4 leukemia; 85.9% in the assay with RPMI-8226 leukemia; 102% in the assay with OVCAR-8 ovarian. The growth in the assay on OVCAR-4 ovarian was 98.7%; in the assay on SK-OV-3 ovarian, 102%; with IGROV1 ovarian, 101%; with OVCAR-3 ovarian, 112%; with HS 578T breast it was 107%; in the assay on NCI/ADR-RES ovarian, 99.7%.
In the case of `COC(=O)c1ccc(C2Nc3ccc(S(=O)(=O)Nc4ccc(C)c(C)c4)cc3C3OCCC23)cc1` (stereo unspecified), the growth is 93.4% with SK-MEL-2 melanoma; 57.9% in the assay on EKVX NSCLC; 85.3% in the assay with SN12C renal; 74.9% in the assay with UO-31 renal; 90.4% in the assay with TK-10 renal; 89.4% in the assay with ACHN renal. In addition, the growth with CAKI-1 renal was 75%; in the assay with A498 renal, 74.3%; with CCRF-CEM leukemia, 74.2%; in the assay with MOLT-4 leukemia it was 60.6%; with OVCAR-8 ovarian, 92%; with OVCAR-5 ovarian it was 95.7%. In addition, the growth in the assay on SK-OV-3 ovarian was 92%; in the assay on IGROV1 ovarian, 84.4%; in the assay on OVCAR-3 ovarian it was 79.1%; in the assay on HS 578T breast, 100%; in the assay with NCI/ADR-RES ovarian, 88.5%.
Regarding `COC(=O)[C@]12CC[C@@H](C)[C@H](C)[C@@H]1C1=CC[C@@H]3[C@@]4(C)C(C=O)=C[C@@](C)(COS(C)(=O)=O)[C@@H]4C(=O)C[C@@]3(C)[C@]1(C)CC2`, the growth with SK-MEL-2 melanoma is 66.9%; with EKVX NSCLC it was 53.2%; in the assay on SN12C renal, 36.2%; in the assay with UO-31 renal it was 34.2%; in the assay with TK-10 renal, 54.2%; in the assay on ACHN renal it was 17.8%. The growth in the assay on CAKI-1 renal is 53.3%; with A498 renal it was 98.2%; in the assay with CCRF-CEM leukemia it was 30.9%; in the assay on SR leukemia, 24.9%; in the assay on RPMI-8226 leukemia, 23.4%; in the assay with OVCAR-8 ovarian it was 44.6%. Moreover, the growth in the assay on OVCAR-5 ovarian was 67.1%; with OVCAR-4 ovarian, 37.7%; in the assay with SK-OV-3 ovarian it was 66.4%; in the assay with IGROV1 ovarian, 52.1%; with OVCAR-3 ovarian, 31.4%; in the assay with HS 578T breast it was 62.3%. Further, in the assay with NCI/ADR-RES ovarian, the growth is 38.6%.
Regarding `COc1cccc(-c2nn(-c3ccccc3)cc2-c2ccnc(NCCNC(=O)c3ccccc3)c2)c1`, the growth with SK-MEL-2 melanoma was 84.7%; in the assay on EKVX NSCLC it was 66.6%; with SN12C renal, 71.4%; in the assay with UO-31 renal, 49.7%; in the assay on TK-10 renal it was 90.1%; in the assay with ACHN renal, 74.1%. The growth in the assay on CAKI-1 renal was 68%; in the assay on A498 renal, 46.6%; in the assay with CCRF-CEM leukemia, 48.7%; with SR leukemia, -12.5% (active); in the assay with RPMI-8226 leukemia, 42.3%; in the assay with OVCAR-8 ovarian it was 43.8%. Further, the growth in the assay on OVCAR-5 ovarian is 102%; in the assay on OVCAR-4 ovarian, 53.7%; in the assay with SK-OV-3 ovarian, 65.3%; in the assay with IGROV1 ovarian, 79.6%; in the assay with OVCAR-3 ovarian, 63.1%; in the assay on HS 578T breast it was 68.5%. The growth in the assay with NCI/ADR-RES ovarian was 46.6%.
For the compound `COC(=O)[C@]12CC[C@@H](C)[C@H](C)[C@@H]1C1=CC[C@@H]3[C@@]4(C)C(C=O)=C[C@@](C)(COC(=O)c5ccco5)C4=CC[C@@]3(C)[C@]1(C)CC2`, the growth in the assay with SK-MEL-2 melanoma is -42.1% (active); in the assay with EKVX NSCLC, 11%; with SN12C renal, 17.1%; in the assay on UO-31 renal, -55.3% (active); with TK-10 renal it was 6.65% (active); with ACHN renal, -33.9% (active). Further, the growth was 14.3% in the assay with CAKI-1 renal; 22.2% in the assay with A498 renal; 4.27% (active) in the assay with CCRF-CEM leukemia; -8.74% (active) in the assay on SR leukemia; 4.82% (active) in the assay with RPMI-8226 leukemia; 19.6% in the assay on OVCAR-8 ovarian. For the same compound, the growth in the assay with OVCAR-5 ovarian is 8.46% (active); with OVCAR-4 ovarian it was 18.6%; with SK-OV-3 ovarian it was 27.8%; in the assay on IGROV1 ovarian it was 26.5%; in the assay with OVCAR-3 ovarian it was -92.6% (active); in the assay with HS 578T breast, 3.14% (active). In addition, the growth in the assay on NCI/ADR-RES ovarian is 23.7%.
As for `CC(=O)C(C)Cc1cc2c(cc1C)C(C)(C)CCC2(C)C` (stereo unspecified), the growth was 94.8% with SK-MEL-2 melanoma; 94.4% in the assay with EKVX NSCLC; 103% in the assay on SN12C renal; 101% with UO-31 renal; 100% in the assay on TK-10 renal; 104% in the assay on ACHN renal. For the same compound, the growth in the assay on CAKI-1 renal was 97.6%; in the assay on A498 renal it was 108%; in the assay with CCRF-CEM leukemia, 121%; in the assay with SR leukemia, 131%; with RPMI-8226 leukemia it was 100%; in the assay on OVCAR-8 ovarian it was 101%. Besides, the growth in the assay with OVCAR-5 ovarian was 98.6%; with OVCAR-4 ovarian it was 104%; with SK-OV-3 ovarian, 85.7%; in the assay with IGROV1 ovarian it was 114%; in the assay with OVCAR-3 ovarian, 108%; in the assay with HS 578T breast, 102%. In the assay with NCI/ADR-RES ovarian, the growth is 98.8%.
For the compound `COc1cccc(C(=O)NCCNc2cc(-c3cn(-c4ccccc4)nc3-c3cccc(OC)c3)ccn2)c1`, the growth in the assay with SK-MEL-2 melanoma was 57.2%; with EKVX NSCLC, 69%; in the assay on SN12C renal, 74.4%; in the assay with UO-31 renal, 39.9%; in the assay on TK-10 renal it was 80.4%; in the assay with ACHN renal, 69.8%. Also, the growth in the assay on CAKI-1 renal is 69.2%; with A498 renal, 59%; in the assay on CCRF-CEM leukemia, 25.6%; in the assay on SR leukemia, 2.08% (active); with RPMI-8226 leukemia, 39.1%; with OVCAR-8 ovarian, 40%. Besides, the growth was 91.7% in the assay with OVCAR-5 ovarian; 49.6% in the assay on OVCAR-4 ovarian; 54.6% with SK-OV-3 ovarian; 74.1% with IGROV1 ovarian; 54.5% with OVCAR-3 ovarian; 61.8% in the assay on HS 578T breast. Besides, in the assay with NCI/ADR-RES ovarian, the growth is 47.2%.
